The values below come from PubChem BioAssay (NCATS).

A short description of test [1]: qHTS profiling for inhibitors of Plasmodium falciparum proliferation (AID 504749).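 For activity, negative = inhibition: 0% = DMSO vehicle and full inhibition = artemisinin control.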 Note: nearly all actives have a fitted effect of over 60% in size. Note: potency is the fitted concentration of half-maximal effect. The note with it: P. falciparum in erythrocytes, SYBR Green DNA, 72 h, at 28.7 µM (top of the series). Put shortly:
(§1)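 P. falciparum-infected erythrocytes (0.3% parasitemia, 2.5% hematocrit final) were exposed to compounds for 72 h at 37 C in 5% CO2, then lysed with SYBR Green buffer overnight at room temperature; parasite DNA fluorescence was normalized to artemisinin and DMSO controls.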

The test system of another test is 3D7. The description is as above. The note with it: P. falciparum in erythrocytes, SYBR Green DNA, 72 h; series mostly up to 28.7 µM. Put shortly:
as §1

A further test relates to 7G8. The description is as above. The note with it: P. falciparum in erythrocytes, SYBR Green DNA, 72 h; series mostly up to 28.7 µM. The procedure, abridged: as §1
The subject of another test is AA1029. The description is as above. The note with it: P. falciparum in erythrocytes, SYBR Green DNA, 72 h; series mostly up to 28.7 µM. Put shortly:
as §1

The next test deals with AS120. The description is as above. The note with it: P. falciparum in erythrocytes, SYBR Green DNA, 72 h; series mostly up to 28.7 µM. Put shortly: as §1
The subject of another test is ATS189. Described as above. The note with it: P. falciparum in erythrocytes, SYBR Green DNA, 72 h; series mostly up to 28.7 µM. The procedure, abridged:
as §1

The test system of a further test is ATS95. The test is described as above. The note with it: P. falciparum in erythrocytes, SYBR Green DNA, 72 h; series mostly up to 28.7 µM. Put shortly:
as §1

The next test concerns C2A. The test is described as above. The note with it: P. falciparum in erythrocytes, SYBR Green DNA, 72 h; series mostly up to 28.7 µM. The procedure, abridged: as §1
The subject of a further test is CP185. The test is described as above. The note with it: P. falciparum in erythrocytes, SYBR Green DNA, 72 h; series mostly up to 28.7 µM. Put shortly:
as §1

The next test concerns CP191. Described as above. The note with it: P. falciparum in erythrocytes, SYBR Green DNA, 72 h; series mostly up to 28.7 µM. The procedure, abridged: as §1
The next test deals with CP192. Described as above. The note with it: P. falciparum in erythrocytes, SYBR Green DNA, 72 h; series mostly up to 28.7 µM. The procedure, abridged: as §1
Another test deals with CP194. The description is as above. The note with it: P. falciparum in erythrocytes, SYBR Green DNA, 72 h; series mostly up to 28.7 µM. Put shortly: as §1
The next test concerns CP201. Described as above. The note with it: P. falciparum in erythrocytes, SYBR Green DNA, 72 h; series mostly up to 28.7 µM. The procedure, abridged: as §1
A further test deals with CP203. The test is described as above. The note with it: P. falciparum in erythrocytes, SYBR Green DNA, 72 h; series mostly up to 28.7 µM. The procedure, abridged: as §1
In another test the test system is CP211. Described as above. The note with it: P. falciparum in erythrocytes, SYBR Green DNA, 72 h; series mostly up to 28.7 µM. The procedure, abridged:
as §1

The subject of another test is CP215. The test is described as above. The note with it: P. falciparum in erythrocytes, SYBR Green DNA, 72 h; series mostly up to 28.7 µM. Put shortly:
as §1

A further test relates to CP217. The test is described as above. The note with it: P. falciparum in erythrocytes, SYBR Green DNA, 72 h; series mostly up to 28.7 µM. Put shortly: as §1
The test system of another test is CP237. Described as above. The note with it: P. falciparum in erythrocytes, SYBR Green DNA, 72 h; series mostly up to 28.7 µM. The procedure, abridged:
as §1

The test system of the next test is CP238. The test is described as above. The note with it: P. falciparum in erythrocytes, SYBR Green DNA, 72 h; series mostly up to 28.7 µM. Put shortly: as §1
Test [2] in a line: qHTS drug screen for cell cycle checkpoint inhibitors in PARPi-resistant BRCA-mutant ovarian cancer cell lines. (AID 1963452; calls by dose curve). The note with it: PEO1/OlaR viability, CellTiter-Glo luminescence, 96 h, stronger effect = lower value. The procedure, abridged:
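PEO1, PEO4 and PEO1/OlaR ovarian cancer cells, 600 per well, exposed 96 h at 37C to a dilution series. Viability read by CellTiter-Glo luminescence, normalized to DMSO and empty wells; activity summarized as Z-AUC.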

Where [3] appears, read: measured here: PEO1 parental Z-AUC.

Records with an inconclusive call do not appear. The source made the active and inactive calls. Unless noted, calls come from the whole dose curve; as a rule, active = well fitted inhibition curve with a large enough effect; inconclusive = small, poorly fitted or top-dose-only effect; inactive = flat fitted curve, though single readings scatter.

For the compound `FC1(F)C(F)(F)C(F)(F)C2(F)C(F)(F)C(F)(F)C(F)(F)C(F)(F)C2(F)C1(F)F` (stereo not drawn), the activity, negative = inhibition was 5.48% (inactive) in [1] (parasite line A) and 12.9% (inactive) in [1] (parasite line B). Moreover, the Potency result with 3D7, with 7G8, in the test on AA1029, with AS120, with ATS189 and in the test on ATS95 was “inactive” in each case. Besides, the Potency result in the test with C2A, with CP185, with CP191, in the test with CP192, in the test with CP194 and with CP201 was “inactive” each time. The Potency result in the test on CP203, with CP211, in the test with CP215, with CP217, in the test on CP237 and in the test with CP238 was “inactive” each time.

Regarding `CC(=O)Nc1ccc(OCC(O)CNC(C)C)cc1` (stereo not drawn), the activity, negative = inhibition is 13.4% (inactive) in test [1] (parasite line A) and 11.8% (inactive) in [1] (parasite line B). Moreover, the Potency result with 3D7, in the test with 7G8, in the test with AA1029, in the test on AS120, with ATS189 and in the test with ATS95 was “inactive” each time. Further, the Potency result in the test on C2A, with CP185, with CP191, in the test on CP192, in the test with CP194 and with CP201 was “inactive” in each case. The Potency entry in the test on CP203, with CP211, with CP215, with CP217, with CP237 and in the test on CP238 was “inactive” each time.

With `C#C[C@]1(O)CC[C@H]2[C@@H]3CCC4=CC(=O)CC[C@@H]4[C@H]3CC[C@@]21CC`, the Z-AUC was -1.07 (inactive) in [2], -0.819 in test [2] (setting [3]) and -0.784 in test [2] (measured here: PEO4 Z-AUC). For the same compound, the figures for the activity, negative = inhibition in [1] (parasite line A) and in [1] (parasite line B) were -9.46% (inactive) and -6.83% (inactive), respectively. Also, the Potency entry in the test with 3D7, with AA1029, with AS120, in the test with ATS189, in the test on ATS95 and in the test on C2A was “inactive” in each case. Also, the Potency result in the test with CP185, with CP191, with CP192, in the test with CP194, with CP201 and with CP203 was “inactive” each time. Also, the Potency entry in the test with CP211, with CP215, in the test on CP217 and in the test with CP238 was “inactive” throughout. Further, the Potency in the test with CP237 is 6.31 µM (active).

For `C/C=C/C=N/NC(=O)c1ccncc1`, the activity, negative = inhibition in test [1] (parasite line A) is -1.02% (inactive); in test [1] (parasite line B), -0.189% (inactive). The Potency result with 3D7, with 7G8, in the test on AA1029, in the test on AS120, with ATS189 and with ATS95 was “inactive” in each case. Further, the Potency entry in the test on C2A, in the test on CP185, in the test on CP191, with CP192, in the test with CP194 and with CP201 was “inactive” throughout. Besides, the Potency result with CP203, in the test with CP211, in the test on CP215, in the test on CP217, in the test with CP237 and with CP238 was “inactive” in each case.

`CCc1ccc(C(=O)C(C)CN2CCCCC2)cc1` (stereo not drawn): the figures for the activity, negative = inhibition in test [1] (parasite line A) and in test [1] (parasite line B) were 2.55% (inactive) and 6.09% (inactive), respectively. The Potency result with 3D7, in the test with 7G8, in the test with AA1029, in the test with AS120, with ATS189 and with ATS95 was “inactive” in each case. The Potency result in the test on C2A, in the test on CP185, in the test on CP191, in the test with CP192, in the test on CP194 and with CP201 was “inactive” each time. For the same compound, the Potency result with CP203, with CP211, in the test with CP215, with CP217, in the test with CP237 and with CP238 was “inactive” throughout.

For the compound `C=C[C@H]1CN2CC[C@H]1C[C@@H]2[C@@H](O)c1ccnc2ccc(OC)cc12`, the results for the Z-AUC in [2], in test [2] (setting [3]) and in test [2] (measured here: PEO4 Z-AUC) were -0.544 (inactive), -0.182 and -0.0481, respectively.

On to `CCCCCCCCCCC[C@@H](C[C@@H]1OC(=O)[C@H]1CCCCCC)OC(=O)[C@H](CC(C)C)NC=O`, for which the Z-AUC was 1.22 (inactive) in test [2], 1.61 in test [2] (setting [3]) and 1.43 in test [2] (measured here: PEO4 Z-AUC).
